# Assay outcomes as filed in PubChem.
# Most compounds without a hit are left out; they make up all but 2.8% or so of the library.
# PolyA inhibitor = inhibitors of polyadenylation in S. cerevisiae; S. cerevisiae SKY197-pL101 polyadenylation reporter, beta-gal luminescence; efflux-impaired pdr1/pdr3 knockout yeast; score 100 = 6 SD above DMSO; activity score, % at 12 µM; 300,000 tested, 0.02% active; AID 1875;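 active means lowest replicate activity score at least 50, where 100 means six control SD above control mean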;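 further: yeast exposed to compound for 9 h at 30 °C; higher score means more reporter readthrough which indicates perturbed polyadenylation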
# pCIP destab = p/CIP protein destabilization; Q05BA5; F442A p/CIP-EGFP cells, EGFP fluorescence, 16 h; decrease of EGFP signal, % at 10 µM; 290,000 tested, 0.01% active; AID 1984;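 active means EGFP signal decrease of at least 30% at 10 µM or well 3 SD below plate mean, unless failing retest; inactive means the rest, including hits failing retest or dose response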
# Platelet DG rel = platelet dense granule release activity; human platelet-rich plasma, SFLLRN dense granule ATP release, luminescence; inhibition, %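 (compounds screened at 7.5 µM in platelet-rich plasma)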; 300,000 tested, 0.22% active;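 active means mean replicate score, as percent of positive control, at or above 50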
# AHR activator = activates the human aryl hydrocarbon receptor; 320,000 tested, 2.5% active; AHR-responsive luciferase reporter cells, luminescence; P35869; AID 2796; activation, % at 5 µM; in the data active means activation above about 47%
# HIF activator = HIF pathway transcriptional activation; U2OS HRE-luciferase reporter, luminescence; normalized: DMSO 0%, desferrioxamine 100%; activation, % at 7.5 µM (by protocol); 300,000 tested, 0.32% active; AID 1910;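 active means mean activation of at least 10% of the iron chelator positive control signal, with at least half of replicates also reaching 10%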
# AHR act cf = human AHR activation, confirmation; human cells, AHR-responsive luciferase reporter, luminescence; shares compounds with AHR activator; AID 2845; 2,300 tested, 87% active; activation, % at 9 µM; in the data active means activation above about 49%;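 further: HepG2 hepatoma cells carrying a DRE-driven firefly luciferase reporter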
# PXR act counter = PXR activation, counter-screen for AHR activators. shares compounds with AHR activator. cell-based PXR reporter, luciferase luminescence. activation, % at 11.6 µM. 2,300 tested, 88% active; in the data active means activation above about 11%;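 further: human hepatoma DPX-2 cells expressing full-length human PXR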
# A number is an active result; n = inactive; x = no result given.
SMILES,PolyA inhibitor,pCIP destab,Platelet DG rel,AHR activator,HIF activator,AHR act cf,PXR act counter
CC(CNc1nc2ccc(Cl)cc2n2cnnc12)c1ccccc1 (stereo unspecified),n,n,n,n,n,x,x
O=C(Nc1ccc(C(F)(F)F)cc1)c1ccc2nc[nH]c2c1,n,n,n,106,n,98,10
CCCCn1nnnc1SCC(=O)Nc1ccc2c(c1)OCO2,n,n,n,90,n,82,30
COc1ccccc1NC(=O)c1ccc(C(=O)Nc2ccccc2OC)nc1,n,n,n,84,n,103,x
O=C(/C=C/c1ccccc1[N+](=O)[O-])Nc1cccnc1,n,n,n,144.8,n,83.1,33.5
CS(=O)(=O)Nc1cccc(-c2cnc3ccccc3n2)c1,n,n,n,88,n,120,n
O=C(Nc1ccc2c(c1)OCO2)c1n[nH]c(=O)c2ccccc12,n,n,n,132,n,132,43
COc1ccc(NS(=O)(=O)c2ccc3oc(Nc4ccc5c(c4)OCCO5)nc3c2)cc1,n,n,n,87,n,60,19
C[C@H](CO)N1C[C@H](C)[C@@H](CN(C)S(=O)(=O)c2cccs2)Oc2ccc(NC(=O)Cn3cnnn3)cc2C1=O,x,x,x,n,x,x,x
COc1cc2c(cc1OC)CN(C(=O)Cc1c(F)cccc1Cl)CC2,n,n,n,n,n,x,x
COc1ccc(NC(=O)c2ccco2)cc1NC(=O)c1cccs1,n,n,n,n,n,x,x
CC(C)CN=CC1=C(O)c2ccccc2C1=O,n,n,n,n,n,x,x
O=C(CSc1nnnn1Cc1ccccc1)Nc1ccc2c(c1)OCO2,n,n,n,102,n,85,94
CC(C)CCNC(=O)c1cn(C)c2ccc(S(=O)(=O)N3CCCC3)cc2c1=O,n,n,n,n,n,x,x
O=C(Nc1ccccc1N1CCCCC1)c1cccc([N+](=O)[O-])c1,n,n,n,n,n,x,x
CCOc1cc(NC(=O)c2cccs2)c(OCC)cc1NC(=O)CCC(=O)NCC1CCCO1 (stereo unspecified),n,n,n,n,n,x,x
O=C(/C=C/c1ccccc1[N+](=O)[O-])NNC(=O)c1ccncc1,x,x,x,n,x,x,x
O=C(N/N=C/c1ccc([N+](=O)[O-])o1)c1cc2ccccc2o1,n,n,n,n,n,x,x
COC(CNC(=O)C1CC(=O)N(CCc2ccc(C)cc2)C1)OC (stereo unspecified),n,n,n,n,n,x,x
CN(C)CCCN1C(=O)c2cccc3cccc(c23)C1=O,n,n,n,141,n,163,x
CC(C)CC(=O)NC(=S)Nc1nc(-c2cccc3ccccc23)cs1,n,n,n,80,n,53,29
COc1ccc(S(=O)(=O)N(CC(=O)NC2CCCCC2)c2ccc(F)cc2)cc1,n,n,n,n,n,x,x
Cn1c(Cc2ccccc2)nnc1SCC(=O)Nc1ccc(N2CCOCC2)cc1,n,n,n,n,n,x,x
Cc1ccc(N(CCCCN2C(=O)c3ccccc3C2=O)C(=O)c2cccc([N+](=O)[O-])c2)cc1,n,n,n,n,n,x,x
CC(=O)Nc1cccc(-c2csc(Nc3ccc(C)cn3)n2)c1,n,n,n,145,n,n,34
SMILES,PolyA inhibitor,pCIP destab,Platelet DG rel,AHR activator,HIF activator,AHR act cf,PXR act counter
COc1ccc(CN=Cc2c(O)[nH]c3ccccc23)cc1,n,n,n,n,n,x,x
O=C1c2cccc3cccc(c23)C(=O)N1CCCSc1ncn[nH]1,n,n,n,101,n,88,57
CC(C)NC(=O)COc1ccc(S(=O)(=O)N2CCCC2)cc1,n,n,n,87,n,n,16
N#Cc1ccc(C(=O)Nc2cc(S(=O)(=O)Nc3ccc(Cl)cc3)ccc2N2CCCCC2)cc1,n,n,n,105,n,58,119
O=C(Nc1cccnc1)Nc1cccc(F)c1,n,n,n,n,n,x,x
Cn1nc(C(=O)OCC(=O)Nc2ccc3ccccc3c2)c2ccccc2c1=O,n,n,n,n,n,x,x
CCCCCC(=O)Nc1nc(C)c(-c2csc(Nc3cc(Cl)ccc3C)n2)s1,n,n,n,108.8,n,75.3,26.9
Cc1[nH]c(C(=O)N/N=C/c2ccc(C(=O)O)cc2)c(C)c1C(=O)N/N=C/c1ccc(C(=O)O)cc1,n,n,n,n,n,x,x
O=C(Nc1cccc(-c2csc(Nc3ccc(Cl)cc3)n2)c1)c1ccccc1,n,n,n,93,n,95,22
COc1ccc(C)cc1NC(=O)c1cccc(C(=O)Nc2cc(C)ccc2OC)c1,n,n,n,n,n,x,x
CCn1nc(C(=O)Nc2cccc3ccccc23)c(Cl)c1Cl,n,n,n,85,n,95,17
O=C(Nc1ccccc1OC(=O)c1ccc(Cl)cc1)c1ccc(Cl)cc1,n,n,n,79,n,83,x
O=C(NCCN1C(=O)C2C3C=CC(C3)C2C1=O)NCc1ccccc1 (stereo unspecified),n,n,n,n,n,x,x
O=C(Nc1nc(-c2ccco2)c(-c2ccco2)s1)C1CCC1,n,n,n,106,n,91,25
Cc1nc(NC(=O)CC(C)C)sc1-c1csc(Nc2ccc(Cl)cc2)n1,n,n,n,92.3,n,95.5,20.0
COc1ccccc1C(=O)NNC(=O)C1CC=CCC1 (stereo unspecified),n,n,n,n,n,x,x
